Assay results taken from PubChem BioAssay (EPA / NIEHS).
Calls of active or inactive are those of the source. The calls were made as follows: active = hit-call score of the fitted dose curve at least 0.9, where 1 is the maximum; inactive = score below 0.9.

Target: Aryl hydrocarbon receptor (Homo sapiens) (UniProt P35869)
Test: ATG_Ahr_CIS: Attagene CIS-FACTORIAL HepG2 Assay for human Aryl Hydrocarbon Receptor (Ahr) (AID 2282930)
Details: HepG2 AhR cis-factorial reporter transcription; actives raise or lower the signal
Protocol: ATG_CIS is a cell-based, multiplexed-readout assay that uses HepG2, a human liver cell line, with measurements taken at 24 hours after chemical dosing in a 24-well plate.ATG_Ahr_CIS is one of 52 assay component(s) measured or calculated from the ATG_CIS assay. It is designed to make measurements of mRNA induction, a form of inducible reporter, as detected with fluorescence intensity signals by Reverse transcription polymerase chain reaction (RT-PCR) and Capillary electrophoresis technology.Data from the assay component ATG_Ahr_CIS was analyzed into 1 assay endpoint. This assay endpoint, ATG_Ahr_CIS, was analyzed with bidirectional fitting relative to DMSO as the negative control and baseline of activity. Using a type of inducible reporter, measures of mRNA for gain or loss-of-signal activity can be used to understand the reporter gene at the transcription factor-level as they relate to the gene AHR. Furthermore, this assay endpoint can be referred to as a primary readout, because this assay has produced multiple assay endpoints where this one serves a reporter gene function. To generalize the intended target to other relatable targets, this assay endpoint is annotated to the dna binding intended target family, where the subfamily is basic helix-loop-helix protein.
Human liver HepG2 cells are transiently transfected with multiple reporter transcription units (MRTUs) in 6-well plates using FuGene 6 reagent (Roche; 3 ml FuGene/1 mg DNA). The MRTU constructs are regulated by a cis-regulating element (promoter). […] A major difference between the CIS and TRANS system is that in CIS activities of endogenous TFs are measured, whereas the TRANS assay evaluates changes in activities of exogenous, chimeric NR-Gal4 proteins. […] At the end of 24 hour incubation, total RNA was isolated using TriZol reagent (Invitrogen). The isolated RNA is then reverse-transcribed using oligo(dT) primer and Mo-MLV reverse transcriptase (Invitrogen) with DNAse I (Ambion) treatment for 30 min. The one-tenth of the produced cDNA was amplified by PCR using Taq DNA polymerase (Invitrogen) and two reporter sequence-specific primers. The PCR products were fluorescently labeled by primer extension with 6-arboxyfluorescein (6-FAM) 5'-labeled reporter sequence-specific primer (2 min at 95 C, 20 s at 68 C and 10 min at 72 C) and these products were digested with 5U of HpaI (New England Biolabs) for 2h at 37 C. […] The raw capillary electrophoresis data was processed using Attagraph software (Attagene).

Chain of Aryl hydrocarbon receptor (Homo sapiens) (P35869 whole entry, looked up): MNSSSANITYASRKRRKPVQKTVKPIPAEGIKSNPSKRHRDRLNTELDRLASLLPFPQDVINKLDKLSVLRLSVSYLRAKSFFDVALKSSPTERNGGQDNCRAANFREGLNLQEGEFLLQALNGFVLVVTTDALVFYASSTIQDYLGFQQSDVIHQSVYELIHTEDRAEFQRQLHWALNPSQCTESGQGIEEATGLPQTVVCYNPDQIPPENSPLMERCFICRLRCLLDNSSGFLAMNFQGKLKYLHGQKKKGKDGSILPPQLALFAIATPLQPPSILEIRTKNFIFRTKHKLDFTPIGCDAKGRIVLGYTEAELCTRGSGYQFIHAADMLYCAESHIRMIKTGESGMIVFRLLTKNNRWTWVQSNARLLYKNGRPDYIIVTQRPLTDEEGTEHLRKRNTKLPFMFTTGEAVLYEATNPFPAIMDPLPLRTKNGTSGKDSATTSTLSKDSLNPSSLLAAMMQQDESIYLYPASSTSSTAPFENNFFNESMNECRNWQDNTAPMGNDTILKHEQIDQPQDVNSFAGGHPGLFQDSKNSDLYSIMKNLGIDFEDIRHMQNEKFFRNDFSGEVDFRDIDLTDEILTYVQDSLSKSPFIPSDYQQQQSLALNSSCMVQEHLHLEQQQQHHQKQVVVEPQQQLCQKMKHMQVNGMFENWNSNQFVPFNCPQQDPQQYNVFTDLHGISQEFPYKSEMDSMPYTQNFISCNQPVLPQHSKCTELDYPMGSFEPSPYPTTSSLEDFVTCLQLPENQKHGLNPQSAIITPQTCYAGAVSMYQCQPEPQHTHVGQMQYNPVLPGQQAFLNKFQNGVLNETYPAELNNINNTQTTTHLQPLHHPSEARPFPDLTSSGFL

outcome, inactive:
O=C(NS(=O)(=O)/C=C/c1ccccc1)c1ccc(F)cc1Cl
CCOC(=O)COc1ccc2c(c1)CC(NCC(O)c1cccc(Cl)c1)CC2 (stereo not given)
CN(C)c1ccc(Cc2ccc(N(C)C)cc2)cc1
Nc1nc2ncc(CNc3ccc(C(=O)N[C@@H](CCC(=O)O)C(=O)O)cc3)nc2c(=O)[nH]1
Cn1cnc([N+](=O)[O-])c1Sc1ncnc2nc[nH]c12
CC/C(=C\C(=N/O)C(N)=O)C(C)[N+](=O)[O-] (stereo not given)
O=C(O)c1cccc(N(Cc2cccnc2)c2ccc(OC(F)F)c(OC(F)F)c2)c1
CC(C)=CCC/C(C)=C\CO
CCCCCCCCCCCCCCCO
O=C(OC[C@H]1O[C@@H](OC(=O)c2cc(O)c(O)c(OC(=O)c3cc(O)c(O)c(O)c3)c2)[C@H](OC(=O)c2cc(O)c(O)c(OC(=O)c3cc(O)c(O)c(O)c3)c2)[C@@H](OC(=O)c2cc(O)c(O)c(OC(=O)c3cc(O)c(O)c(O)c3)c2)[C@@H]1OC(=O)c1cc(O)c(O)c(OC(=O)c2cc(O)c(O)c(O)c2)c1)c1cc(O)c(O)c(OC(=O)c2cc(O)c(O)c(O)c2)c1
O=c1n(CC2CO2)c(=O)n(CC2CO2)c(=O)n1CC1CO1 (stereo not given)
CC[C@H](C)C(=O)O[C@H]1C[C@@H](C)C=C2C=C[C@H](C)[C@H](CC[C@@H]3C[C@@H](O)CC(=O)O3)[C@H]21
COc1ccc(/C=C/S(=O)(=O)NC(=O)c2ccc(C)cc2Cl)cc1
Cc1ccc(C)c(O)c1
C1N2CN3CN1CN(C2)C3
Clc1nc(Cl)c(Cl)c(Cl)c1Cl
O=C1CCCCCN1
CCOc1cccc(-n2cc(C(=O)N3CCN(c4cc(C(=O)O)c5ccccc5c4)CC3)nc2-c2ccc(C)cc2)c1
CC(O)CN(CCN(CC(C)O)CC(C)O)CC(C)O (stereo not given)
CC[C@H]1CC[C@H](NCc2cc3c(cc2OC)[C@H]2C[C@H]2C(=O)N3C)[C@H](c2ccccc2)N1
C=CCCCCCCCCC(=O)O
COc1ccc2sc(C(=O)Nc3nnn[nH]3)c(OC(C)C)c2c1
CC(C)=CCC/C(C)=C/CO
Nc1ccc(Nc2ccccc2)cc1
CC(C)=CCCC(C)CCO (stereo not given)
COC(=O)CC(=O)OC
CCCCCCCCO
O=C(O)CCN(C1(C(=O)NO)CCCC1)S(=O)(=O)c1ccc(Oc2ccc(F)cc2)cc1
On1ccccc1=S
Cc1[nH]cnc1C[C@H]1CCc2c(C)c3ccccc3n2C1=O
C[C@](N)(Cc1ccc(O)c(O)c1)C(=O)O
CCCCCCc1ccc(O)cc1O
COc1ccc(-n2nc(C(F)F)cc2-c2ccc(S(C)=O)cc2)cc1 (stereo not given)

AC50, active:
Cc1ccc(N)cc1O 2.56 µM
CC1(C)C(=O)N(Br)C(=O)N1Br 68.5 µM
C=CC(=C)CCC=C(C)C 67.1 µM
CNCc1ccc(NC(=O)c2c[nH]c3c2C(=O)CCC3)cc1 4.66 µM
COCCOc1cc2cc(C(=O)NC3CCN(C(C)C)CC3)n(CC(=O)Nc3ccc(Cl)cn3)c2cn1 6.53 µM
Oc1ccc2c(c1)-c1ccccc1C2 2.53 µM
CN(C)c1ccc(N=NS(=O)(=O)O)cc1 7.46 µM
